Test results from PubChem BioAssay (NCI).
This is part of a sample that, as a whole, favours compounds with a hit. Of some 83,000 tested, about 20% had one in any assay.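 48-hour exposure, single concentration, 96-well plates; percent growth endpoint where 0 means no net growth. Active: below 10.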 A number with no mark means an inactive call. Active and inactive are the calls of the source.

How the values were obtained:
Assay in all cases: NCI-60 one-dose screen, 48 h (100 = growth as untreated, 0 = no growth, -100 = all killed)
Conditions in all cases: 10 µM unless noted
[1] = system: SK-MEL-2 melanoma
[2] = system: EKVX NSCLC
[3] = system: SN12C renal
[4] = system: UO-31 renal
[5] = system: TK-10 renal
[6] = system: ACHN renal
[7] = system: CAKI-1 renal
[8] = system: A498 renal
[9] = system: CCRF-CEM leukemia
[10] = system: MOLT-4 leukemia
[11] = system: RPMI-8226 leukemia
[12] = system: OVCAR-8 ovarian
[13] = system: OVCAR-5 ovarian
[14] = system: OVCAR-4 ovarian
[15] = system: SK-OV-3 ovarian
[16] = system: IGROV1 ovarian
[17] = system: OVCAR-3 ovarian
[18] = system: HS 578T breast
[19] = system: NCI/ADR-RES ovarian
[20] = system: SR leukemia

SMILES | growth [1] | growth [2] | growth [3] | growth [4] | growth [5] | growth [6] | growth [7] | growth [8] | growth [9] | growth [10] | growth [11] | growth [12] | growth [13] | growth [14] | growth [15] | growth [16] | growth [17] | growth [18] | growth [19] | growth [20] [%]
Cc1nc2ccccc2c(/C=C/c2ccc(Cl)cc2)c1C(=O)/C=C/c1ccc(Cl)cc1 | -13.6% (active) | -11.9% (active) | -61.6% (active) | -86.2% (active) | -6.59% (active) | -90.3% (active) | -33.8% (active) | -75.5% (active) | 7.4% (active) | 5.06% (active) | -17.4% (active) | 5.4% (active) | -45.6% (active) | 0.984% (active) | 28.4% | -51.8% (active) | -70.6% (active) | -4.76% (active) | -15.4% (active) | –
CS(=O)(=O)c1ccc(N/N=C/c2c(-c3ccc(S(C)(=O)=O)cc3)[nH]c3ccc(F)cc23)cc1 | 3.8% (active) | 64.2% | 36.2% | 53.8% | 35.2% | 48.2% | 57.5% | 25.9% | 4.8% (active) | -1.41% (active) | -41.7% (active) | 26.1% | 75.1% | 40.2% | 54.6% | 35.4% | 41.7% | 5.71% (active) | 91.5% | –
CN1CCN(C(=O)[C@@]2(C)CC[C@]3(C)CC[C@]4(C)C(=CC[C@@H]5[C@@]6(C)C/C(=C/c7ccncc7)C(=O)C(C)(C)[C@@H]6CC[C@]54C)[C@@H]3C2)CC1 | 85.1% | 62.7% | 46.2% | 44.3% | 75.5% | 67.4% | 46.3% | 79.9% | 6.69% (active) | 2.16% (active) | 12.8% | 50.9% | 88.2% | 37.9% | 55.2% | 56.7% | 50.7% | 54% | 62.1% | –
C=C1C(=O)O[C@H]2[C@H]1CC/C(COC(=O)NCc1ccc(Cn3c(=O)sn(CCCCl)c3=O)cc1)=C\CC[C@@]1(C)O[C@@H]21 | 49% | 57.1% | 18.5% | 11% | -65.2% (active) | -57.7% (active) | 27.7% | 104% | -38% (active) | -31.7% (active) | -30.1% (active) | 43.7% | 69.8% | 15.2% | 91.9% | -36.3% (active) | -87.9% (active) | 88.2% | 104% | –
C=C1c2c(C)nn(-c3ccc(N)cc3)c2N(C)C23CC1C1(C)c4c(C)nn(-c5ccc(N)cc5)c4N(C)C(C)(CC12)C3 (centres undefined) | 79.2% | 52.3% | 89.5% | 51% | 76.2% | 58.9% | 76.6% | 89.4% | 47.8% | – | 40.9% | 71% | 101% | 70.7% | 70.6% | 100% | 78.4% | 90.6% | 78.8% | –
Cc1cc(N2CCCCC2)nc(N(CCNc2ccnc3cc(Cl)ccc23)Cc2ccccn2)n1 | 79.9% | 53.7% | 62.3% | 23.7% | 83.8% | 62% | 54.1% | 37.7% | 31.8% | – | -14.7% (active) | 52.8% | 68.2% | 41.6% | 60.5% | 31% | 56.8% | 53.5% | 50.4% | –
CCCn1nc(-c2ccccc2)c2c(-c3ccccc3)onc2c1=O | 57.8% | 78.9% | 82.1% | 68.8% | 106% | 94.1% | 85.9% | 68.9% | 68.7% | – | 70.2% | 102% | 87.7% | 79.7% | 83.6% | 72.5% | 91.8% | 67.7% | 68.5% | –
O=C(NCc1cccnc1)c1cc(-c2csc3c(=O)cc(N4CCOCC4)oc23)cc2c1OCCO2 | 51.1% | 62.5% | 41.7% | 30.3% | 14.1% | 34.5% | 31.1% | 39.9% | 39.6% | – | 9.21% (active) | 38% | 31.3% | 50.3% | 8.37% (active) | 7.23% (active) | 34.7% | 8.92% (active) | 89.3% | –
COc1cc(-c2ccc(N=Nc3c(O)c(C(=O)Nc4ccccc4OC)cc4ccccc34)c(OC)c2)ccc1N=Nc1c(O)c(C(=O)Nc2ccccc2OC)cc2ccccc12 | 101% | 96.4% | 98.6% | 78.7% | 110% | 90.7% | 83.8% | 78% | 9.35% (active) | – | 97.2% | 99.3% | 99.6% | 98.9% | 103% | 88.3% | 99.3% | 84.8% | 96.4% | 41.8
C=C1c2c(C)nn(-c3ccc(NC(C)=O)cc3)c2N(C)C23CC1C1(C)c4c(C)nn(-c5ccc(NC(C)=O)cc5)c4N(C)C(C)(CC12)C3 (centres undefined) | 36.6% | 24.9% | 45.6% | 24.2% | 37.3% | 19.4% | 32.8% | 60.3% | 8.28% (active) | – | -50.5% (active) | 40.8% | 78.1% | 35% | 48.5% | 64.8% | 34.3% | 62.6% | 43.4% | –
C=C(CNCCc1ccc(O)cc1)[C@@H]1CC[C@]2(COC3CCCCO3)CC[C@]3(C)[C@H](CC[C@@H]4[C@@]5(C)CCC(NCCO)C(C)(C)[C@@H]5CC[C@]43C)[C@@H]12 (some centres undefined) | -81.3% (active) | -77.5% (active) | -92.2% (active) | -97.3% (active) | -89.7% (active) | -99.2% (active) | -92.1% (active) | -1.47% (active) | -51.1% (active) | – | -56.8% (active) | -85.1% (active) | -93.1% (active) | -91.5% (active) | -48.9% (active) | -83.9% (active) | -94.4% (active) | -51.5% (active) | -79.3% (active) | –
CC(=O)Nc1ccc(C(=O)/C=C/c2ccccc2)cc1 | 78.2% | 95.2% | 77.2% | 51.8% | 82.1% | 94.6% | 88.2% | 74% | 95.1% | – | – | 75.1% | 94.6% | 99.9% | 105% | 77% | 77.3% | 98.8% | 94.2% | 49.6
Cn1ccc(Cc2cnc(N)s2)n1 | 97.4% | 106% | 104% | 86.2% | 88.7% | 99.8% | 93.6% | 94.2% | 100% | – | 101% | 94.5% | 106% | 99.4% | 99.7% | 111% | 106% | 93.5% | 102% | 88.7
CCCCCCCCc1cc[n+](CC(=O)c2ccc(Br)cc2)cc1 | 0.325% (active) | 35.7% | 8.54% (active) | 38.2% | -67.5% (active) | 9.78% (active) | 41.4% | 88.8% | 0.476% (active) | – | -9.98% (active) | -65.8% (active) | 51.9% | 18.8% | 22% | 1.68% (active) | -44.1% (active) | -29.2% (active) | 93.3% | –
CNC(=O)NCC1OC(n2cnc3c(NC(=O)Nc4ccccc4)ncnc32)C2OC(C)(C)OC12 (centres undefined) | 104% | 102% | 94.7% | 73.7% | 134% | 105% | 72.6% | 87.2% | 95.4% | 103% | 87.2% | 100% | 109% | 89.6% | 79.3% | – | 89% | 102% | 101% | –
Clc1ccc2c(NCCCN3CCN(c4nc(-n5ccnc5)nc5ccccc45)CC3)ccnc2c1 | 97.7% | 86% | 84.1% | 43.5% | 122% | 110% | 86.3% | 85.1% | 6.59% (active) | – | -48.6% (active) | 84.2% | 120% | 64.9% | 109% | 86.5% | 90.5% | 85.5% | 90.7% | –
